In PubChem BioAssay (NCI):
The panel holds about 79,000 compounds, 15% with a hit somewhere; the sample as a whole holds those more often. The source made the active and inactive calls. No stated cut-off is given here; in the data, active means growth inhibition above about 70%; inactive means the rest.

Assays:
[1] = NCI Yeast Anticancer Drug Screen. Data for the rad52 strain (AID 147);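 further: 0% = growth of vehicle-treated control cultures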; details: S. cerevisiae rad52 mutant growth inhibition, stronger effect = higher value
Method in brief: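 Read-out: growth inhibition versus vehicle-treated controls. Cells were a DNA repair-deficient yeast strain treated with compounds.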

[2] = NCI Yeast Anticancer Drug Screen. Data for the wt1 strain (AID 149);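 further: 0% = growth of vehicle-treated wt1 cultures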; details: S. cerevisiae wt1 strain (SPY 50644) growth inhibition, stronger effect = higher value
Method in brief: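 Compounds are added to wt1 yeast cultures. Growth is then measured. Inhibition is expressed relative to vehicle-treated controls.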

[3] = NCI Yeast Anticancer Drug Screen. Data for the rad50EPP+ strain (AID 151);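 further: 0% = growth of vehicle-treated control cultures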; details: S. cerevisiae rad50 mutant strain, stronger effect = higher value
Method in brief: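 Growth inhibition read against vehicle controls in rad50EPP+ yeast, a strain altered in DNA damage repair, after compound exposure.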

[4] = NCI Yeast Anticancer Drug Screen. Data for the mgt1 strain (AID 153); details: S. cerevisiae mgt1 mutant growth inhibition, stronger effect = higher value
Method in brief: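 mgt1 yeast grown with test compound; read-out is growth inhibition versus vehicle-treated cultures.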

[5] = NCI Yeast Anticancer Drug Screen. Data for the rad50 strain (AID 155);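 further: 0% = growth of vehicle-only cultures of the same strain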; details: S. cerevisiae rad50 strain growth inhibition, stronger effect = higher value
Method in brief: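 Inhibition values express reduced yeast growth in compound-treated cultures relative to vehicle-treated controls.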

[6] = NCI Yeast Anticancer Drug Screen. Data for the mec2-1 strain (AID 157); details: S. cerevisiae mec2-1 strain, stronger effect = higher value
Method in brief: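 Yeast mec2-1 mutant treated with compound. Readout: growth inhibition vs vehicle controls.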

[7] = NCI Yeast Anticancer Drug Screen. Data for the rad14 strain (AID 159);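 further: 0% = growth of vehicle-treated control cultures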; details: S. cerevisiae rad14 strain growth inhibition, stronger effect = higher value
Method in brief: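 A mutant yeast strain defective in DNA damage repair is treated with compound; inhibition of its growth is scored against untreated, vehicle-exposed cultures.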

[8] = NCI Yeast Anticancer Drug Screen. Data for the sgs1 mgt1 strain (AID 161);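 further: 0% = growth of cultures given vehicle only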; details: S. cerevisiae sgs1 mgt1 strain, stronger effect = higher value
Method in brief: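 Test agents were incubated with a DNA-repair-mutant yeast strain. Growth was then read and compared against vehicle-treated controls.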

[9] = NCI Yeast Anticancer Drug Screen. Data for the CLN2oe strain (AID 163);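 further: 0% = growth of vehicle-only control cultures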; details: S. cerevisiae CLN2oe strain, stronger effect = higher value
Method in brief: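 Read-out: yeast growth inhibition, expressed relative to vehicle-only controls. The strain bears an engineered cell-cycle alteration.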

[10] = NCI Yeast Anticancer Drug Screen. Data for the cln2 rad14 strain (AID 165);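 further: 0% = growth equal to vehicle treated cultures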; details: S. cerevisiae cln2 rad14 strain, stronger effect = higher value
Method in brief: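 cln2 rad14 yeast strain; compound exposure; growth inhibition read vs vehicle controls.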

[11] = NCI Yeast Anticancer Drug Screen. Data for the bub3 strain (AID 167); details: S. cerevisiae bub3 mutant strain, stronger effect = higher value
Method in brief: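 Steps: expose the mutant yeast strain to compound; grow alongside vehicle-treated cultures; measure growth; express inhibition against the vehicle cultures.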

[12] = NCI Yeast Anticancer Drug Screen. Data for the wt2 strain (AID 169);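 further: 0% = growth of vehicle-treated yeast cultures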; details: S. cerevisiae wt2 strain growth inhibition, stronger effect = higher value
Method in brief: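 Read-out: growth inhibition versus vehicle-treated control cultures after compound exposure of the yeast strain.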

[13] = NCI Yeast Anticancer Drug Screen. Data for the mlh1 strain (AID 171);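 further: 0% = growth of vehicle-treated control cultures of the same strain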; details: S. cerevisiae mlh1 strain growth inhibition, stronger effect = higher value
Method in brief: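 Read-out: growth inhibition versus vehicle controls. Strain: engineered yeast with a defined DNA repair or cell cycle defect, compound-treated.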

[14] = NCI Yeast Anticancer Drug Screen. Data for the sgs1 strain (AID 173);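 further: 0% = growth of vehicle-only control cultures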; details: S. cerevisiae sgs1 mutant, stronger effect = higher value
Method in brief: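 Read-out: yeast growth inhibition relative to vehicle controls, following compound exposure of a strain with a defined DNA repair/cell cycle alteration.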

[15] = NCI Yeast Anticancer Drug Screen. Data for the mlh1 rad18 strain (AID 175); details: S. cerevisiae mlh1 rad18 strain growth inhibition, stronger effect = higher value
Method in brief: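 Yeast w/ defined DNA-repair lesions; compound exposure; growth vs vehicle controls → % inhibition.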

[16] = NCI Yeast Anticancer Drug Screen. Data for the rad18 strain (AID 177); details: S. cerevisiae rad18 mutant growth inhibition, stronger effect = higher value
Method in brief: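 Readout: growth inhibition vs vehicle controls. Cells: genetically altered yeast strain, DNA repair defect.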

[17] = at 5.0 µM (retest, dose inferred, filed as 0.5)
[18] = at 50.0 µM (retest, dose inferred, filed as 5.0)

Measured: growth inhibition

O=C(C#Cc1ccccc1)/C=C/c1ccccc1
inactive: [1]; at 1.2 µM 4% | [1]; at 3.7 µM 3% | [1]; at 11.0 µM 29% | [2]; at 1.2 µM -6% | [2]; at 3.7 µM -9% | [2]; at 11.0 µM 10% | [2]; at 33.0 µM 51% | [3]; at 1.2 µM 1% | [3]; at 3.7 µM 20% | [3]; at 11.0 µM 53% | [4]; at 1.2 µM 0% | [4]; at 3.7 µM -5% | [4]; at 11.0 µM 3% | [4]; at 33.0 µM 28% | [5]; at 1.2 µM -6% | [5]; at 3.7 µM -8% | [5]; [17] -136% | [5]; at 11.0 µM 8% | [6]; at 1.2 µM 0% | [6]; at 3.7 µM 2% | [6]; [17] -43% | [6]; at 11.0 µM 4% | [6]; at 33.0 µM 16% | [6]; [18] 10% | [7]; at 1.2 µM -1% | [7]; at 3.7 µM 12% | [7]; at 11.0 µM 10% | [8]; [17] -53% | [9]; at 1.2 µM -7% | [9]; at 3.7 µM -7% | [9]; at 11.0 µM -2% | [9]; at 33.0 µM 14% | [10]; [17] -46% | [10]; [18] -23% | [11]; at 1.2 µM -2% | [11]; at 3.7 µM -1% | [11]; [17] -65% | [11]; at 11.0 µM 7% | [11]; [18] 53% | [12]; at 1.2 µM -21% | [12]; at 3.7 µM -5% | [12]; at 11.0 µM 13% | [13]; at 1.2 µM -9% | [13]; at 3.7 µM -2% | [13]; at 11.0 µM -3% | [13]; at 33.0 µM 49% | [14]; at 1.2 µM -4% | [14]; at 3.7 µM 2% | [14]; at 11.0 µM 24% | [15]; [17] -140% | [16]; at 1.2 µM -5% | [16]; at 3.7 µM 4% | [16]; at 11.0 µM 13%
active: [1]; at 33.0 µM 78% | [1]; at 100.0 µM 95% | [2]; at 100.0 µM 96% | [3]; at 33.0 µM 93% | [3]; at 100.0 µM 94% | [4]; at 100.0 µM 96% | [5]; at 33.0 µM 82% | [5]; [18] 72% | [5]; at 50.0 µM 99% | [5]; at 100.0 µM 94% | [6]; at 50.0 µM 77.3% | [6]; at 100.0 µM 96% | [7]; at 33.0 µM 82% | [7]; at 100.0 µM 96% | [8]; [18] 79% | [8]; at 50.0 µM 70.2% | [9]; at 100.0 µM 93% | [10]; at 50.0 µM 87.7% | [11]; at 33.0 µM 78% | [11]; at 50.0 µM 79.7% | [11]; at 100.0 µM 96% | [12]; at 33.0 µM 91% | [12]; at 100.0 µM 97% | [13]; at 100.0 µM 96% | [14]; at 33.0 µM 97% | [14]; at 100.0 µM 95% | [15]; [18] 72% | [15]; at 50.0 µM 77% | [16]; at 33.0 µM 81% | [16]; at 100.0 µM 95%

O=C(c1ccccc1)[C@H]1Nc2ccc(Cl)cc2[C@H]2OCCC[C@@H]12
active: [1]; at 100.0 µM 86% | [2]; at 100.0 µM 88% | [4]; at 100.0 µM 88% | [5]; at 100.0 µM 91% | [6]; at 100.0 µM 90% | [7]; at 100.0 µM 83% | [9]; at 100.0 µM 85% | [11]; at 33.0 µM 86% | [11]; [18] 93% | [11]; at 50.0 µM 82.5% | [11]; at 100.0 µM 95% | [12]; at 100.0 µM 81% | [13]; at 100.0 µM 91% | [14]; at 100.0 µM 94% | [16]; at 100.0 µM 92%
inactive: [1]; at 1.2 µM -16% | [1]; at 3.7 µM -40% | [1]; at 11.0 µM -19% | [1]; at 33.0 µM 22% | [2]; at 1.2 µM -7% | [2]; at 3.7 µM -6% | [2]; at 11.0 µM -2% | [2]; at 33.0 µM 24% | [3]; at 1.2 µM -16% | [3]; at 3.7 µM -20% | [3]; at 11.0 µM -25% | [3]; at 33.0 µM -2% | [3]; at 100.0 µM 14% | [4]; at 1.2 µM -19% | [4]; at 3.7 µM -23% | [4]; at 11.0 µM -39% | [4]; at 33.0 µM 32% | [5]; at 1.2 µM -2% | [5]; at 3.7 µM -2% | [5]; [17] 7% | [5]; at 11.0 µM -6% | [5]; at 33.0 µM 33% | [5]; [18] 4% | [5]; at 50.0 µM 67.2% | [6]; at 1.2 µM -23% | [6]; at 3.7 µM -25% | [6]; [17] -13% | [6]; at 11.0 µM -25% | [6]; at 33.0 µM -6% | [6]; [18] 49% | [6]; at 50.0 µM 12.9% | [7]; at 1.2 µM -40% | [7]; at 3.7 µM -23% | [7]; at 11.0 µM -41% | [7]; at 33.0 µM 31% | [8]; [17] -18% | [8]; [18] 33% | [8]; at 50.0 µM 40.5% | [9]; at 1.2 µM -14% | [9]; at 3.7 µM 2% | [9]; at 11.0 µM -10% | [9]; at 33.0 µM 23% | [10]; [17] 33% | [10]; [18] 44% | [10]; at 50.0 µM 32.6% | [11]; at 1.2 µM -22% | [11]; at 3.7 µM -7% | [11]; [17] 12% | [11]; at 11.0 µM 34% | [12]; at 1.2 µM -15% | [12]; at 3.7 µM -15% | [12]; at 11.0 µM -16% | [12]; at 33.0 µM 17% | [13]; at 1.2 µM -19% | [13]; at 3.7 µM -31% | [13]; at 11.0 µM -34% | [13]; at 33.0 µM 32% | [14]; at 1.2 µM 7% | [14]; at 3.7 µM 11% | [14]; at 11.0 µM 18% | [14]; at 33.0 µM 57% | [15]; [17] -24% | [15]; [18] 1% | [15]; at 50.0 µM 25.9% | [16]; at 1.2 µM -13% | [16]; at 3.7 µM -11% | [16]; at 11.0 µM -10% | [16]; at 33.0 µM 31%
